# Screening results deposited in PubChem by several laboratories.
# WT yeast gro inh – growth inhibition of WT yeast, mitochondrial fusion screen | actives 2.1% (n = 190,000) | AID 1362 | inhibition, % at 10 µM | mitochondrial fusion phenotypic screen, WT strain; in the data active = inhibition above about 58%; tested in S. cerevisiae
# RAM network inh – blocks the yeast RAM network; S. cerevisiae dse1pr::URA3 reporter, 5-FOA growth OD615, 2 d; analog-sensitive cbk1-as2 kinase mutant strain; inhibition, % at 50 µM; actives 1.8% (n = 190,000);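 active = inhibition above a set limit, 3 SD over mean compound inhibition, cut at about 8.4% in these data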;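 note: 0% = DMSO-only wells with no growth and 100% = 10 µM 1-NA-PP1 full growth; inhibition rescues growth on 5-FOA so higher OD means more RAM inhibition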
# Lmaj promast – inhibitors of Leishmania major promastigote growth; Leishmania major promastigotes, resazurin fluorescence viability; inhibition, % at 10 µM; actives 9% (n = 200,000); AID 1063; in the data active = inhibition above about 50%;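 note: promastigotes grown with compound for 44 hours at 28 °C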
# CHOP inhibitor – inhibitors of CHOP induction in ER stress response; CHO-K1 CHOP-promoter luciferase, tunicamycin-induced, 15-18 h; inhibition, % at 10 µM; actives 3.8% (n = 220,000); AID 2732;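 active = compounds that reduced the stress-induced luciferase reporter signal by more than about 70% of percent inhibition, limit read from the data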;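 note: 0% = tunicamycin plus vehicle and 100% = wells without tunicamycin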
# * marks the source's active call; other numbers are inactive results; / = no result shown. This is a sample that favours compounds with a hit; in the whole collection about 13% have one here.
SMILES,WT yeast gro inh,RAM network inh,Lmaj promast,CHOP inhibitor
O=c1[nH]cnc2c1sc1nc3c(c(-c4ccc(Cl)cc4)c12)CCC3,5.2,4.1,2.7,85.4*
COc1ccc(NS(=O)(=O)c2ccc3nc(COc4cccc5ccccc45)[nH]c3c2)cc1,5.9,7.5,95.2*,46.8
Cc1nonc1C(=O)N/N=C/c1cccc(O)c1,10.6,1.4,-6.4,-15.3
O=C1Oc2ccccc2C(=O)/C1=C\N1CCN(c2ccccc2)CC1,-5.7,2.3,0.9,3.0
CCOC(=O)c1ccc(NS(=O)(=O)N2CCCCCC2)cc1,7.9,1.1,94.6*,12.6
O=[N+]([O-])c1nn(-c2ccc3c(c2)OCCO3)n(O)c1=NCCC1=CCCCC1,1.5,3.4,63.0*,85.6*
CC(C)Cn1c(N)c(C(=O)CSc2cc(Cl)ccc2Cl)c(=O)n(C)c1=O,4.5,4.8,5.1,96.0*
OC(CNCCc1ccccc1)COc1ccc(OCC(O)CNCCc2ccccc2)cc1 (configuration not stated),/,/,/,-21.1
CC(c1nnnn1C1CCCCC1)N(Cc1ccccc1)Cc1cccnc1 (configuration not stated),2.7,-0.5,92.3*,1.8
COc1cc(/C=C2\CCc3ccccc3C2=O)cc(OC)c1OC,-1.3,0.5,76.9*,1.4
COc1cc(/C=C2\SC(=Nc3ccc(N4CCOCC4)cc3)N(C)C2=O)ccc1OC(C)C(=O)O (configuration not stated),8.9,1.9,-1.3,21.9
CSC1=N/C(=C\c2ccc(F)cc2)C(=O)S1,12.5,2.3,1.6,46.1
CC(=O)c1ccc(NC(=S)NCCc2cccc(Cl)c2)cc1,30.0,1.6,31.3,5.0
CCCC[C@@H]1CNC(=S)N1CCc1cccc2ccccc12,74.7*,3.6,20.0,25.3
CCN(Cc1cc2ccc(C)cc2[nH]c1=O)C(=O)c1ccncc1,60.2*,4.6,-6.1,21.6
Cc1ccc(NC(=S)N(Cc2ccco2)C(C)c2cccs2)c(Cl)c1 (configuration not stated),66.1*,6.3,36.4,4.7
CN(C)C(=O)c1cn(-c2ccccc2)nc1-c1cccs1,5.5,1.1,54.0*,34.5
O=C(N/N=C/c1ccccc1[N+](=O)[O-])C(=O)N1CCCC1,-11.9,0.5,-5.1,-6.5
O=C(COC(=O)c1c2c(nc3ccccc13)CCCC2)Nc1ccc2c(c1)OCO2,-6.7,0.1,59.3*,9.0
CCOc1cc(CNC2CCCC2)cc(Cl)c1OCc1ccc(F)cc1,54.4,-0.4,99.5*,18.5
CCOC(=O)c1nc2sc3c(c2c(=O)n1C(C)C(=O)OCC)CCCC3 (configuration not stated),-7.2,-0.5,-4.5,35.0
Cc1ccc(C)c(S(=O)(=O)c2c(N)n(/N=C/c3ccco3)c3nc4ccccc4nc23)c1,-2.9,3.8,93.9*,24.5
CCOc1ccccc1C(=O)Nc1nn[nH]n1,25.2,1.0,16.0,26.0
Cc1ccccc1NCc1ccc(O)c2ncccc12,-6.7,1.9,100.4*,-32.9
COc1ccc(-c2nnc(SCC(=O)Nc3ccccc3OC)o2)cc1,16.0,2.3,0.6,33.3
SMILES,WT yeast gro inh,RAM network inh,Lmaj promast,CHOP inhibitor
COc1cc(/C=C/C(=O)c2ccc(Cl)s2)cc(OC)c1O,14.3,-1.6,100.1*,18.3
Nc1c(S(=O)(=O)c2cccs2)c2nc3ccccc3nc2n1CC1CCCO1 (configuration not stated),-7.0,4.3,44.3,-1.1
CC(C(=O)N1CCN(c2ccc(Cl)cc2)CC1)c1ncc(C(F)(F)F)cc1Cl (configuration not stated),/,2.2,-6.3,71.0*
COc1ccc(/C=C2\CCCC3C2=NN(C(=O)CSc2ncn[nH]2)C3c2ccc(OC)cc2)cc1 (configuration not stated),36.3,8.4*,90.9*,66.5
O=S(=O)(c1ccc(OCC(O)CN2CCN(c3ccccc3)CC2)cc1)N1CCOCC1 (configuration not stated),-3.4,0.7,-0.8,52.7
CCN1CCN(Cc2cc(=O)oc3cc4c(cc23)CCC4)CC1,8.8,1.7,8.0,32.4
COc1ccc(C(=O)C2CCCN(Cc3sc(N4CCCC4)nc3Cl)C2)c(OC)c1 (configuration not stated),5.2,0.8,99.4*,18.7
C/C=C/C(=O)Nc1cccc(C2=NOC3(C2)C[C@@H](C(N)=O)N(C(=O)/C(C)=C/C)C3)c1 (some centres not stated),/,/,/,11.4
COc1cc(Cl)c(S(=O)(=O)NCc2ccccn2)cc1Cl,10.1,-0.6,-5.1,4.4
COc1ccc(-c2nn(-c3ccccc3)cc2/C=C/C(=O)OCC(=O)Nc2ccc(C#N)cc2)cc1,-19.2,2.5,92.2*,65.7
CC(=O)N(Cc1cccnc1)c1cccc(-c2nc3ccccc3s2)c1,22.9,0.0,100.3*,4.9
Cc1nn(-c2ccccc2)c(Cl)c1C(=O)OC(C)C(=O)NC(=O)NC1CCCCC1 (configuration not stated),69.4*,1.1,1.9,39.2
O=C(Nc1ccnc(-c2ccncc2)n1)C1CC1,6.3,0.4,6.5,2.0
COc1ccccc1N1CCN(CC(=O)Nc2ccc(Cl)c(C(F)(F)F)c2)CC1,58.0*,-0.6,-0.6,65.5
O=C(CCN1C(=O)/C(=C/c2ccccc2)SC1=S)NNC(=O)c1ccncc1,-13.9,8.8*,2.1,-1.7
O=C(/C=C/NNC(=O)c1ccccc1)c1ccccc1,3.6,-0.9,0.7,-1.6
O=C(COc1ccc(S(=O)(=O)N2CCCC2)cc1)Nc1ccc2c(c1)OCCO2,-15.2,3.4,5.5,-4.0
Cc1ccc(S(=O)(=O)c2c(N)n(Cc3ccco3)c3nc4ccccc4nc23)cc1C,12.5,3.7,90.6*,51.7
O=[N+]([O-])c1cccc(C(=Nc2ccccc2)NO)c1,-9.9,0.1,3.1,11.9
CC1C(=O)NN=C1C(=O)N/N=C/c1cccs1 (configuration not stated),-8.2,1.4,-5.9,1.2
Cc1cc(=O)[nH]c(N/N=C/c2ccccn2)n1,1.9,-0.1,98.8*,61.1
COc1ccc(N2CCN(C(C)C(=O)Nc3nnc(C)s3)CC2)cc1 (configuration not stated),-15.9,-0.5,-4.9,-19.4
CCc1ccc(Nc2nnc(SC3CCOC3=O)s2)cc1 (configuration not stated),-11.2,1.2,1.8,20.9
O=[N+]([O-])c1cccnc1N1CCC(c2cc(-c3ccc(Cl)cc3Cl)n[nH]2)CC1,65.2*,4.3,11.6,91.5*
Cc1ccc(/C=N/n2cnc3sc(-c4ccccc4)cc3c2=O)o1,86.0*,2.3,1.1,-0.6
SMILES,WT yeast gro inh,RAM network inh,Lmaj promast,CHOP inhibitor
CC(=O)Nc1cccc(NC=C(C#N)C#N)c1,-1.0,3.2,-2.8,10.3
O=c1ccc(Cl)n[nH]1,/,/,/,-5.3
OC(COc1ccc(OCc2ccccc2)cc1)CN1CCCCC1 (configuration not stated),10.9,0.7,96.2*,-9.2
COc1ccc(OC)c(-c2csc(NC(=O)c3ccc(OCC4CCCO4)cc3)n2)c1 (configuration not stated),-12.5,3.2,42.1,47.8
O=C(COc1nc2ccccc2nc1N1CCOCC1)NC1CCCCC1,7.0,1.9,-6.7,-12.2
Cc1cc(C)nc(N2CCC(C(=O)Nc3ccc4c(c3)CCC4)CC2)n1,1.1,4.3,1.9,82.3*
